Values joined by “and” are separate entries in the source; they are usually repeats but may differ in a detail not shown here. Identical values can stand only once. Among all 5,500 compounds or so, about 2,000 (36%) were called active. Not shown: some 18% with an inconclusive outcome. No stated cut-off is given here; in the data, active means normalized growth mostly below about 0.91 (no sharp cut-off); inconclusive means no clear call, values can overlap the other calls; inactive means mostly above about 0.92. This is one part of the list.
Experiment: chemical genetic growth profiling, strain panel (AID 1159580);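 further: tested at 20 µM; growth read once vehicle control cultures reached saturation at 30 °C; 1 = growth at the plate median or of vehicle wells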
Settings: S. cerevisiae deletion strains, growth OD

Measured: normalized growth

COC(=O)C[C@H]1C2(C)CC34OC5(C)O[C@@]6([C@H](OC(C)=O)C(OC(C)=O)[C@]7(C)C(/C(=C(/O)C(C)C)C(=O)O[C@H]7c7ccoc7)[C@@]6(O5)[C@H](OC(C)=O)[C@@]3(O)C2OC(=O)C(C)C)[C@]14C (stereo partly drawn)
inactive: locus YAL021C, strain ccr4, stronger effect = lower value 1.01 | locus YAL026C, strain drs2, stronger effect = lower value 0.995 | locus YAL030W, strain snc1, stronger effect = lower value 0.997 | locus YBL061C, strain skt5, stronger effect = lower value 1.01 | locus YBR009C, strain hhf1, stronger effect = lower value 1.01 | locus YBR021W, strain FUR4, stronger effect = lower value 1.06 | locus YBR023C, strain chs3, stronger effect = lower value 1 | locus YBR171W, strain sec66, stronger effect = lower value 0.994 | locus YBR229C, strain ROT2, stronger effect = lower value 0.955 | locus YBR231C, strain swc5, stronger effect = lower value 1 | locus YBR279W, strain paf1, stronger effect = lower value 0.996 | locus YCL011C, strain gbp2, stronger effect = lower value 0.989 | locus YCL016C, strain dcc1, stronger effect = lower value 1.02 | locus YCL029C, strain bik1, stronger effect = lower value 1.01 | locus YCL061C, strain MRC1, stronger effect = lower value 1 | locus YCL069W, strain vba3, stronger effect = lower value 0.998 | locus YCR088W, strain abp1, stronger effect = lower value 0.992 | locus YDL005C, strain med2, stronger effect = lower value 0.982 | locus YDL035C, strain GPR1, stronger effect = lower value 0.976 | locus YDL040C, strain nat1, stronger effect = lower value 0.978 | locus YDL074C, strain BRE1, stronger effect = lower value 0.986 | locus YDL101C, strain DUN1, stronger effect = lower value 1 | locus YDL134C, strain PPH21, stronger effect = lower value 1.02 | locus YDL185W, strain tfp1, stronger effect = lower value 0.956 | locus YDL192W, strain arf1, stronger effect = lower value 0.986 | locus YDR001C, strain nth1, stronger effect = lower value 1 | locus YDR069C, strain doa4, stronger effect = lower value 1 | locus YDR101C, strain arx1, stronger effect = lower value 1 | locus YDR137W, strain rgp1, stronger effect = lower value 0.953 | locus YDR159W, strain sac3, stronger effect = lower value 0.975 | locus YDR162C, strain NBP2, stronger effect = lower value 0.973 | locus YDR195W, strain ref2 0.959 | locus YDR297W, strain sur2, stronger effect = lower value 1.02 | locus YDR318W, strain mcm21, stronger effect = lower value 0.994 | locus YDR334W, strain swr1, stronger effect = lower value 0.991 | locus YDR335W, strain msn5, stronger effect = lower value 0.993 | locus YDR388W, stronger effect = lower value 0.994 | locus YDR392W, strain spt3, stronger effect = lower value 1.05 | locus YDR502C, strain sam2, stronger effect = lower value 1.03 | locus YEL003W, strain gim4, stronger effect = lower value 0.995 | locus YEL037C, strain rad23, stronger effect = lower value 0.997 | locus YEL061C, strain CIN8 (second series), stronger effect = lower value 0.994 | locus YEL061C, strain CIN8, stronger effect = lower value 1 | locus YER015W, strain faa2, stronger effect = lower value 1.01 | locus YER016W, strain bim1, stronger effect = lower value 0.981 | locus YER110C, stronger effect = lower value 0.992 | locus YER111C, strain swi4, stronger effect = lower value 0.985 | locus YER155C, strain BEM2 (second series), stronger effect = lower value 1.01 | locus YER155C, strain BEM2, stronger effect = lower value 1.01 | locus YER167W, strain BCK2, stronger effect = lower value 0.99 | locus YFR010W, strain ubp6, stronger effect = lower value 0.982 | locus YGL078C, strain dbp3, stronger effect = lower value 0.98 | locus YGL086W, strain mad1, stronger effect = lower value 1.01 | locus YGL167C, strain pmr1, stronger effect = lower value 0.995 | locus YGL173C, strain kem1, stronger effect = lower value 0.997 | locus YGL227W, strain vid30, stronger effect = lower value 0.987 | locus YGL240W, strain doc1, stronger effect = lower value 0.975 | locus YGL248W, strain PDE1, stronger effect = lower value 0.997 | locus YGL253W, strain hxk2, stronger effect = lower value 0.975 | locus YGR078C, strain PAC10, stronger effect = lower value 1 | locus YGR135W, strain pre9, stronger effect = lower value 1.06 | locus YGR252W, strain gcn5, stronger effect = lower value 1.04 | locus YHR013C, strain ard1, stronger effect = lower value 1 | locus YHR027C, strain rpn1, stronger effect = lower value 1.02 | locus YHR030C, strain SLT2, stronger effect = lower value 0.947 | locus YHR079C, strain IRE1 (second series), stronger effect = lower value 0.997 | locus YHR079C, strain IRE1, stronger effect = lower value 0.983 | locus YHR094C, strain hxt1, stronger effect = lower value 0.998 | locus YHR129C, strain ARP1, stronger effect = lower value 1 | locus YHR142W, strain chs7, stronger effect = lower value 1 | locus YHR200W, strain rpn10, stronger effect = lower value 0.996 | locus YIL066C, strain RNR3, stronger effect = lower value 0.963 | locus YIL073C, strain SPO22, stronger effect = lower value 0.966 | locus YIL125W, strain kgd1, stronger effect = lower value 1 | locus YIR030C, strain dcg1, stronger effect = lower value 1 | locus YJL092W, strain hpr5, stronger effect = lower value 0.997 | locus YJL095W, strain BCK1 (second series), stronger effect = lower value 1 | locus YJL095W, strain BCK1, stronger effect = lower value 1.02 and 0.966 | locus YJL115W, strain asf1, stronger effect = lower value 0.989 | locus YJL129C, strain trk1, stronger effect = lower value 0.975 | locus YJL134W, strain LCB3, stronger effect = lower value 0.994 | locus YJL154C, strain vps35, stronger effect = lower value 1 | locus YJL164C, strain tpk1, stronger effect = lower value 1.01 | locus YJL166W, strain qcr8, stronger effect = lower value 0.983 | locus YJL168C, strain set2, stronger effect = lower value 1.01 | locus YJL187C, strain SWE1 (second series), stronger effect = lower value 1.01 | locus YJL187C, strain SWE1, stronger effect = lower value 1.01 | locus YJR066W, strain TOR1, stronger effect = lower value 0.928 | locus YJR075W, strain HOC1, stronger effect = lower value 1.02 | locus YKL009W, strain mrt4, stronger effect = lower value 0.979 | locus YKL068W, stronger effect = lower value 0.986 | locus YKL160W, strain elf1, stronger effect = lower value 1.01 | locus YKR001C, strain vps1, stronger effect = lower value 1 | locus YKR026C, strain gcn3, stronger effect = lower value 0.995 | locus YKR091W, strain srl3, stronger effect = lower value 0.996 | locus YLL001W, strain dnm1, stronger effect = lower value 1.02 | locus YLL026W, stronger effect = lower value 0.987 | locus YLL041C, strain sdh2, stronger effect = lower value 0.988 | locus YLR027C, strain aat2, stronger effect = lower value 1 | locus YLR039C, strain RIC1, stronger effect = lower value 0.863 | locus YLR058C, strain SHM2, stronger effect = lower value 0.987 | locus YLR102C, strain apc9, stronger effect = lower value 1 | locus YLR113W, strain HOG1, stronger effect = lower value 1.01 | locus YLR221C, strain rsa3, stronger effect = lower value 0.992 | locus YLR258W, strain gsy2, stronger effect = lower value 1.01 | locus YLR262C, strain YPT6 (second series), stronger effect = lower value 0.924 | locus YLR268W, strain sec22, stronger effect = lower value 0.986 | locus YLR320W, strain mms22, stronger effect = lower value 0.988 | locus YLR342W, strain FKS1, stronger effect = lower value 0.996 | locus YLR357W, strain rsc2, stronger effect = lower value 0.997 | locus YLR370C, strain arc18, stronger effect = lower value 0.99 | locus YLR371W, strain rom2, stronger effect = lower value 0.99 | locus YLR384C, strain iki3, stronger effect = lower value 0.994 | locus YLR418C, strain cdc73, stronger effect = lower value 1.07 | locus YML016C, strain PPZ1, stronger effect = lower value 0.995 | locus YML032C, strain rad52, stronger effect = lower value 0.982 | locus YML120C, strain ndi1, stronger effect = lower value 0.995 | locus YML124C, strain tub3, stronger effect = lower value 1.01 | locus YMR058W, strain fet3, stronger effect = lower value 1.01 | locus YMR078C, strain ctf18, stronger effect = lower value 0.998 | locus YMR125W, strain sto1, stronger effect = lower value 1.01 | locus YMR129W, stronger effect = lower value 0.997 | locus YMR205C, strain PFK2, stronger effect = lower value 0.992 | locus YMR223W, strain ubp8, stronger effect = lower value 1.02 | locus YMR231W, strain pep5, stronger effect = lower value 0.957 | locus YMR263W, strain SAP30, stronger effect = lower value 0.992 | locus YMR307W, strain GAS1, stronger effect = lower value 0.926 | locus YNL067W, strain RPL9B, stronger effect = lower value 1.02 | locus YNL071W, strain lat1, stronger effect = lower value 0.998 | locus YNL153C, strain GIM3, stronger effect = lower value 1.02 | locus YNL183C, strain NPR1, stronger effect = lower value 0.954 | locus YNL209W, strain ssb2, stronger effect = lower value 0.994 | locus YNL233W, strain BNI4, stronger effect = lower value 1.04 | locus YNL248C, strain rpa49, stronger effect = lower value 0.989 | locus YNL250W, strain rad50, stronger effect = lower value 0.987 | locus YNL271C, strain bni1, stronger effect = lower value 0.999 | locus YNL298W, strain CLA4, stronger effect = lower value 0.994 | locus YNL307C, strain MCK1, stronger effect = lower value 1.01 | locus YNL322C, strain KRE1 (second series), stronger effect = lower value 0.982 | locus YNR049C, strain mso1, stronger effect = lower value 0.994 | locus YNR052C, strain pop2, stronger effect = lower value 1.02 | locus YOL012C, strain htz1 1.3 | locus YOL147C, strain pex11, stronger effect = lower value 1.01 | locus YOR001W, strain rrp6, stronger effect = lower value 0.947 | locus YOR061W, strain CKA2, stronger effect = lower value 0.962 | locus YOR069W, strain VPS5, stronger effect = lower value 1 | locus YOR070C, strain gyp1, stronger effect = lower value 0.987 | locus YOR080W, strain dia2, stronger effect = lower value 0.977 | locus YOR083W, strain WHI5, stronger effect = lower value 1.02 | locus YOR106W, strain vam3, stronger effect = lower value 1.01 | locus YOR136W, strain idh2, stronger effect = lower value 1 | locus YOR144C, strain elg1, stronger effect = lower value 1 | locus YOR184W, strain ser1, stronger effect = lower value 0.987 | locus YOR231W, strain MKK1, stronger effect = lower value 0.981 | locus YOR265W, strain rbl2, stronger effect = lower value 0.994 | locus YOR270C, strain vph1, stronger effect = lower value 0.87 | locus YOR290C, strain snf2, stronger effect = lower value 0.979 | locus YOR316C, strain cot1, stronger effect = lower value 1.01 | locus YPL051W, strain arl3, stronger effect = lower value 0.999 | locus YPL078C, strain atp4, stronger effect = lower value 1.01 | locus YPL106C, strain sse1, stronger effect = lower value 1.06 | locus YPL240C, strain hsp82, stronger effect = lower value 0.99 | locus YPL256C, strain CLN2, stronger effect = lower value 0.98 | locus YPR119W, strain clb2, stronger effect = lower value 0.997 | locus YPR141C, strain kar3, stronger effect = lower value 0.969 | locus YPR163C, strain tif3, stronger effect = lower value 1.01 | locus YPR167C, strain met16, stronger effect = lower value 0.993 | strain wtn01, stronger effect = lower value 1

— PubChem BioAssay AID1159580 (chemical genetic matrix, 2015)
